Source: PubChem BioAssay (several laboratories)
Vc quorum ag: inducers of Vibrio cholerae quorum light production without autoinducers, primary screen, BH1578 luxS cqsA deficient, single point; V. cholerae BH1578 lux reporter, luminescence, 6 h; activation, % at 18.7 µM; 350,000 compounds, 0.16% hits; AID 588436, 2011; in the data active = activation mostly above about 9.7%, no sharp cut-off
GDH-TPI counter-1: GDH-TPI coupling enzyme inhibitors, primary screen, artefact control for M. tuberculosis FBA inhibitor project, biochemical, absorbance, full deck. AID 588335, 2011. 360,000 compounds, 1.2% hits. GDH-TPI coupled enzyme counterscreen, NADH absorbance. inhibition, % at 4.8 µM; in the data active = inhibition above about 30%;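 note: 0% = DMSO wells and 100% = wells lacking the enzyme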
FBA Mtb inh: Mtb FBA enzyme inhibitors, primary screen, biochemical, fluorescence, strain H37Rv; Fructose-bisphosphate aldolase (Mycobacterium tuberculosis (strain ATCC 25618 / H37Rv)), …; purified M. tuberculosis FBA, fluorescence read-out; inhibition, % at 1 µM; 360,000 compounds, 2.3% hits; AID 588726, 2011;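 note: 0% = vehicle and 100% = reference inhibitor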
Target sequence (P9WQA3 whole entry, looked up): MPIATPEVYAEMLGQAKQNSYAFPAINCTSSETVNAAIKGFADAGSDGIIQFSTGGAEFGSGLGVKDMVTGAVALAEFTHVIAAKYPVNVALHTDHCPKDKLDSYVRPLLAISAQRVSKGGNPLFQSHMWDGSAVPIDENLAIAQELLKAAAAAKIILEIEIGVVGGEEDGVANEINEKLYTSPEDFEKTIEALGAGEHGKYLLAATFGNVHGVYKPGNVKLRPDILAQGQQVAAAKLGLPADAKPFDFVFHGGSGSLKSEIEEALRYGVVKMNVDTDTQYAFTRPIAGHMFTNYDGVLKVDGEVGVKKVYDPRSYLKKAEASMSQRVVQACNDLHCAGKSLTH
Mtb BioA inh: M. tuberculosis BioA enzyme inhibitors, primary screen, biochemical, plate reader, single point, HTS; inhibition, % at 9.99 µM; purified M. tuberculosis BioA enzyme; AID 602481, 2012; 360,000 compounds, 0.096% hits; in the data active = inhibition above about 40%
Mtb FBA confirm: M. tuberculosis aldolase blockers, biochemical, fluorescence, strain H37Rv, confirmation; shares compounds with FBA Mtb inh; purified M. tuberculosis FBA, fluorescence read-out; inhibition, % at 1 µM; 5,600 compounds, 78% hits;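 note: 0% = vehicle wells and 100% = reference inhibitor wells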
GDH-TPI counter-2: GDH-TPI coupling enzyme inhibitors, artefact control for M. tuberculosis FBA inhibitor project, biochemical, fluorescence, high throughput | GDH-TPI coupled enzyme counterscreen | shares compounds with FBA Mtb inh | inhibition, % at 1 µM | AID 652141, 2013 | 5,600 compounds, 81% hits; in the data active = inhibition above about 10%
GDH-TPI dose: GDH-TPI coupling enzyme inhibitors, dose response, artefact control for M. tuberculosis FBA inhibitor project, biochemical, fluorescence, IC50. shares compounds with FBA Mtb inh. GDH-TPI coupled enzyme assay, artifact counterscreen. IC50, µM. 170 compounds, 79% hits. AID 652145, 2013; call rule not given here
Active calls of the source: *; i = inactive; nt = no result shown; + = active, no number. In the library only some 3% were active in any assay of this set; here they are far more common. Cut-off read from the data, not from the text of the source, unless noted: active = inhibition above about 27%; inactive = the rest.

SMILES | Vc quorum ag | GDH-TPI counter-1 | FBA Mtb inh | Mtb BioA inh | Mtb FBA confirm | GDH-TPI counter-2 | others
O=C(c1cccc(S(=O)(=O)N2CCc3ccccc32)c1)N1CCc2ccccc2C1 | -3 | 0 | 0 | 0 | nt | nt
COCc1cc(=O)n2[nH]c(-c3ccc(C)cc3)cc2n1 | i | 3 | 35* | -1 | 152* | 108*
Cc1cc(OCC(=O)Nc2ccc(CCO)cc2)c2c(C)c(C)c(=O)oc2c1 | -1 | 7 | 33* | -1 | 1 | -3
Cc1cc(=O)oc2c(C)c(OCC(=O)N(C)C)ccc12 | -1 | 20 | 37* | 1 | 46* | 40*
CCCOc1ccc(CNC(=O)c2ccc3c(c2)N(CC)CCS3)cc1 | -1 | 1 | 75* | -2 | 157* | 99*
COc1ccc(S(=O)(=O)N2CCN(C(=O)C3CC(=O)N(c4ccccc4F)C3)CC2)cc1OC (stereo unspecified) | 0 | -1 | 33* | 1 | 150* | 94*
COc1ccc2cc(C#N)c(NC(C)C)nc2c1 | -1 | 15 | 55* | 0 | 2 | 4
O=C(COc1ccc2c(c1)oc(=O)c1ccccc12)NCCCN1CCOCC1 | -1 | 5 | 98* | -1 | 93* | 78*
OC[C@@H]1[C@@H](c2ccc(Cl)cc2)C(c2ccc(F)cc2)=NN1c1ccccc1 | -1 | 3 | 60* | -1 | 150* | 98*
COc1cccc(NC(=O)N2C[C@@H](O)COC[C@@H]3O[C@@H](CC(=O)NCc4ccccc4F)CC[C@H]32)c1 | nt | nt | nt | 1 | nt | nt
CC(C)c1c(C(=O)N/N=C/c2ccncc2)nnn1-c1nonc1N | i | -7 | -2 | 6 | nt | nt
COc1ccc(S(=O)(=O)N(C)C[C@H]2Oc3c(NC(=O)Nc4ccc(C(F)(F)F)cc4)cccc3C(=O)N([C@@H](C)CO)C[C@H]2C)cc1 | nt | nt | nt | -3 | nt | nt
CC1CCN(C(=O)COC(=O)c2cc(Cl)cc(Cl)c2N)CC1 | -1 | -2 | 81* | -1 | 110* | 90*
COCC1=C([C@H](O)c2ccccc2)[C@H](CO)[C@@H]2C(=O)N(C)C(=O)[C@@H]2C1 | nt | nt | nt | -2 | nt | nt
Cc1ccc(S(=O)(=O)N(C)C[C@@H]2Oc3ncc(-c4ccncc4)cc3C(=O)N([C@@H](C)CO)C[C@H]2C)cc1 | nt | nt | nt | 2 | nt | nt
COc1ccc(-c2cc3nc(NCCCN(C)C)n(C)c(=O)c3s2)cc1OC | -1 | 20 | 47* | 2 | 129* | 86*
CCC(=O)NCCCNc1nc2c(C)cccc2cc1C#N | 0 | -3 | 38* | nt | 142* | 102*
COc1ccc2c(C)c(CCC(=O)N3C[C@H]4C[C@@H](C3)c3cccc(=O)n3C4)c(=O)oc2c1 | 0 | 10 | 68* | 2 | 118* | 128*
O=C(NCc1ccccc1F)[C@H]1[C@H](CO)[C@H]2Cn3c(cccc3=O)[C@H]2N1CC1CCCC1 | nt | nt | nt | 0 | nt | nt
C[C@@H]1CN([C@H](C)CO)C(=O)c2cc(NS(=O)(=O)c3cccs3)ccc2O[C@@H](C)CCCCO[C@H]1CN(C)Cc1ccccc1 | nt | nt | nt | 1 | nt | nt
Cc1cc(C)c2nc(-c3ccccn3)cc(C(=O)NCc3ccc(S(N)(=O)=O)cc3)c2c1 | 0 | 6 | 50* | nt | 8 | 0
O=C(CN1C(=O)c2cccc3cccc1c23)NCC1CCCO1 (stereo unspecified) | -2 | 8 | 5 | -1 | nt | nt
Cn1c(-c2cccc(F)c2)nc2c1c(=O)[nH]c(=O)n2Cc1ccccc1 | -3 | -13 | 28* | 4 | 4 | -3
COc1cccc(CC(NC(C)=O)C(=O)NC2CCN(c3nc(C)cc(C)c3C#N)CC2)c1 (stereo unspecified) | nt | -3 | 29* | -1 | 58* | 52*
Cc1nc2ccccn2c1C(=O)NC1CCCC1 | i | 1 | 6 | 0 | nt | nt
SMILES | Vc quorum ag | GDH-TPI counter-1 | FBA Mtb inh | Mtb BioA inh | Mtb FBA confirm | GDH-TPI counter-2 | others
CCN(CC)CCN(Cc1cc2cc3c(cc2[nH]c1=O)OCO3)C(=S)NCCCN(C)C | i | 30 | 35* | 0 | 30* | 28*
CC(C(=O)N1CCCCCC1)N(c1ccc(Cl)cc1)S(C)(=O)=O (stereo unspecified) | -1 | 5 | 1 | -3 | nt | nt
CO[C@@H]1CN(C)C(=O)c2ccc(NC(=O)C3CC3)cc2OC[C@H](C)N(Cc2nccs2)C[C@H]1C | nt | nt | nt | 10 | nt | nt
CC/C(=N/NC(=O)c1ccccc1)c1ccc(OCCN2CCOCC2)cc1 | -1 | 3 | 31* | 1 | 91* | 57*
CCOC(=O)c1sc(Nc2nc3c(OC)cccc3s2)nc1C | 7 | 1 | 66* | 1 | 64* | 57*
CC1CCCN(Cc2c(O)ccc3c(=O)c(-c4nc5ccccc5s4)c(N)oc23)C1 (stereo unspecified) | i | 39* | 33* | 5 | 136* | 84*
Cc1cc(=O)[nH]c(N/N=C/c2ccc(Cl)cc2Cl)n1 | 0 | 5 | 3 | 1 | nt | nt
O=C(C[C@@H]1CC[C@H]2[C@@H](COC[C@@H](O)CN2C(=O)c2ccc(F)cc2)O1)N1CCOCC1 | nt | nt | nt | -1 | nt | nt
O=C(NC1Cc2ccccc2C1)[C@@H]1[C@@H](CO)[C@@H]2Cn3c(cccc3=O)[C@@H]2N1C(=O)c1ccccn1 | nt | nt | nt | 1 | nt | nt
C[C@@H]1CN([C@H](C)CO)C(=O)c2cc(-c3ccc(F)cc3)cnc2O[C@H]1CN(C)Cc1ccc(F)cc1 | nt | nt | nt | 1 | nt | nt
C[C@@H]1CN([C@@H](C)CO)C(=O)c2cc(NS(C)(=O)=O)ccc2O[C@H]1CN(C)S(=O)(=O)c1ccccc1 | nt | nt | nt | 0 | nt | nt
CCOC(=O)C(=O)C1=CN(Cc2ccccc2)C=C(C#N)C1 | 0 | 16 | 29* | 2 | 98* | 70*
CCOC(=O)c1nc2cc3n(c(C)c-2c1C)C(C)C(CC)=C3C (stereo unspecified) | i | 2 | 34* | 3 | + | 181*
CC(=O)NC(c1cccs1)c1cc(Cl)c2ccccc2c1O (stereo unspecified) | -8 | 16 | 36* | -2 | 84* | 58*
C[C@@H]1CN([C@H](C)CO)C(=O)c2cccc(NC(=O)Nc3ccc4c(c3)OCO4)c2O[C@@H]1CN(C)C(=O)NC1CCCCC1 | nt | nt | nt | 2 | nt | nt
N=c1c(C(=O)NCc2ccc(F)cc2)cc2c(=O)n3ccccc3nc2n1Cc1cccnc1 | -1 | 11 | 102* | 7 | 152* | 116*
